Records with an inconclusive call do not appear. Activity calls are given as the source filed them. Unless noted, calls come from the whole dose curve; as a rule, active = well fitted curve in either direction with a large enough effect (not every such curve was filed as active); inconclusive = small, poorly fitted or top-dose-only effect, or another doubt; inactive = flat fitted curve, though single readings scatter.

Assay [1] has as its target Lysosomal acid glucosylceramidase (Homo sapiens) (UniProt P04062). Description: Glucocerebrosidase-p2 (AID 348; in the data active = potency below about 10 µM; note: potency is the fitted concentration of half-maximal effect). The note with it: purified GBA, blue fluorogenic substrate, 40 min. Put shortly:
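Normal human glucocerebrosidase (0.2 nM) with blue fluorogenic substrate (80 uM final) in citrate/phosphate pH 5.9 with 10mM sodium taurocholate, 0.01% tween-20; 40 min RT, NaOH/glycine stop; fluorescence Ex 365/Em 440; AC50 from a titration from 0.6 nM upwards.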

Assay [2] can be described thus: AP1 Signaling Pathway (AID 357).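 Note: ME-180 reporter cells stimulated with EGF at its EC50 level; % is set by controls: 0 for no effect and ±100 for the full control effect.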 As to conditions: ME-180 AP-1-bla reporter, EGF-induced, beta-lactamase ratio, 5 h; at 7.69 µM (top of the series) unless noted. Put shortly:
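AP-1-bla ME-180 cells, Opti-MEM + 0.5% dialyzed FBS, plated overnight 37 °C. Cpd titration + EC50 EGF, 5 h 37 °C. CCF4 2.5 h RT; ex 405, em 460/530 ratio → %activity, AC50.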

Assay [3] in a line: NFAT Signaling Pathway (AID 444).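 Note: carbachol stimulus at about its EC50 of 1 µM final; % is set by controls: 0 for no effect and ±100 for the full control effect.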 As to conditions: Jurkat NFAT-bla M1, carbachol, beta-lactamase ratio, 5 h; at 7.69 µM (top of the series) unless noted. Put shortly:
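Read-out: CCF4 FRET ratio (460 nm/530 nm) after 1 h RT dye loading, used for %activity and AC50 from titration series. Cells: Jurkat NFAT-β-lactamase/M1 line, treated with compound plus 1 uM carbachol for 5 h, 37 °C.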

Assay [4] in a line: Stat Signaling Pathway (AID 446).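 Note: ME-180 cervical cancer cells given 40 pM IL-6 alongside compound; SIE-controlled beta-lactamase reporter measured as 460/530 nm FRET emission ratio; % is set by controls: 0 for no effect and ±100 for the full control effect.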 As to conditions: ME-180 (cervical carcinoma) SIE beta-lactamase reporter, IL-6 stimulated, 5 h; at 7.69 µM (top of the series) unless noted. Put shortly:
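FRET read-out (405 nm excitation, 460/530 nm emission) of a beta-lactamase reporter under a STAT-inducible element in ME-180 cervical carcinoma cells. Cells with compound receive 40 pM IL-6 for 5 h. Values are normalised to AC90 stimulation and AC90 JAK-inhibitor controls.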

The target in assay [5] is Glucocorticoid receptor (Homo sapiens) (UniProt P04150). Briefly: GR-EFC Redistribution (AID 451; calls by dose curve; note: potency is the fitted concentration of half-maximal effect). The note with it: CHO-K1 GR-EFC translocation, beta-gal luminescence, 2 h. Put shortly: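 Translocation of GR-ED fusion to nuclear EA restores b-gal, read by luminescence after 1 h room-temperature detection. Engineered CHO-K1 biosensor cells, 1,000/well, exposed 2 h at 37 C to titrations up to 46 uM final.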
Glucocorticoid receptor (Homo sapiens), sequence (P04150 whole entry, looked up, the tested form may be a part): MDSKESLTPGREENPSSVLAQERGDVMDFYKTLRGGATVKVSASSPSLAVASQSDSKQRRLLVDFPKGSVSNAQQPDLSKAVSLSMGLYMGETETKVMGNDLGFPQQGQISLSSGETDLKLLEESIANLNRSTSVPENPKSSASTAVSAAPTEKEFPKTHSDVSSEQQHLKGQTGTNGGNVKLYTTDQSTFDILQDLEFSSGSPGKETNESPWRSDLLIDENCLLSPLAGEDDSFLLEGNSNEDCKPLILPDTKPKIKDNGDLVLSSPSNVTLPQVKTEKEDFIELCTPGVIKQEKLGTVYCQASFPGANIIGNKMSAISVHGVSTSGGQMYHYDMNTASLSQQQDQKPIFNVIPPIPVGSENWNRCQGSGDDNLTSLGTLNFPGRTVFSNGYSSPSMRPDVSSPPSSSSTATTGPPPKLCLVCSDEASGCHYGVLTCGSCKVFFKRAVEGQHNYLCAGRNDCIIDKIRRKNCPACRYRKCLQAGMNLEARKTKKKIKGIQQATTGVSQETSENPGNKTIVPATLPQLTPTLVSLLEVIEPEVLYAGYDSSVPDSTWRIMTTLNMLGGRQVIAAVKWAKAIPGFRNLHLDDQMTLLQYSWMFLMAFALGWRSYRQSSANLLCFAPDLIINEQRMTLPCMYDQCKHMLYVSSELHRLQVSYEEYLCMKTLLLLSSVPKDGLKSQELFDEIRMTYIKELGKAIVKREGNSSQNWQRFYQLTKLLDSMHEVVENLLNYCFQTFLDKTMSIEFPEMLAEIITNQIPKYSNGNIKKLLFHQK

Assay [6] deals with Mitogen-activated protein kinase 10 (Mus musculus) (UniProt Q61831). Description: JNK3 AlphaScreen Assay (AID 530).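 Note: kinase came from lysate of stimulated human HepG2 cells; signal reports phosphorylation of biotinylated GST-cJun 1-79 at Ser73 with 10 µM ATP; % is set by controls: 0 for no effect and ±100 for the full control effect.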 The note with it: JNK3 lysate, c-Jun phosphorylation; series mostly up to 57.1 µM. Put shortly: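 Kinase buffer: 20 mM Tris-HCl pH 7.6, 10 mM MgCl2, 1 mM DTT, 0.1 mM Na3VO4, 0.01% Tween-20; ATP 10 uM. Substrate biotin-GST-cJun(1-79), enzyme from activated HepG2 lysates. Detection by Ser73 phospho-antibody AlphaScreen.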
On the technique in general: Bead proximity is the source of the signal in Alpha formats.

Assay [7] deals with 3',5'-cyclic-AMP phosphodiesterase 4B (Homo sapiens) (UniProt Q07343). Description: qHTS Assay for Inhibitors of PDE-IV (AID 607; active = well fitted activation curve with a large enough effect in the main read-out, with a control signal flat, not every such curve was filed as active; note: % of control where 0% means no effect). As to conditions: HEK293 ACTOne CNG channel cells, membrane potential fluorescence; series mostly up to 22.9 µM. Put shortly: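 Cell-based read-out of cAMP via a modified cyclic nucleotide-gated channel and membrane potential dye (535/590 nm) in HEK293 cells expressing PDE4 endogenously. Compounds tested up to 22.9 uM final; 100 uM RO 20-1724 reference.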
3',5'-cyclic-AMP phosphodiesterase 4B (Homo sapiens), sequence (Q07343 whole entry, looked up): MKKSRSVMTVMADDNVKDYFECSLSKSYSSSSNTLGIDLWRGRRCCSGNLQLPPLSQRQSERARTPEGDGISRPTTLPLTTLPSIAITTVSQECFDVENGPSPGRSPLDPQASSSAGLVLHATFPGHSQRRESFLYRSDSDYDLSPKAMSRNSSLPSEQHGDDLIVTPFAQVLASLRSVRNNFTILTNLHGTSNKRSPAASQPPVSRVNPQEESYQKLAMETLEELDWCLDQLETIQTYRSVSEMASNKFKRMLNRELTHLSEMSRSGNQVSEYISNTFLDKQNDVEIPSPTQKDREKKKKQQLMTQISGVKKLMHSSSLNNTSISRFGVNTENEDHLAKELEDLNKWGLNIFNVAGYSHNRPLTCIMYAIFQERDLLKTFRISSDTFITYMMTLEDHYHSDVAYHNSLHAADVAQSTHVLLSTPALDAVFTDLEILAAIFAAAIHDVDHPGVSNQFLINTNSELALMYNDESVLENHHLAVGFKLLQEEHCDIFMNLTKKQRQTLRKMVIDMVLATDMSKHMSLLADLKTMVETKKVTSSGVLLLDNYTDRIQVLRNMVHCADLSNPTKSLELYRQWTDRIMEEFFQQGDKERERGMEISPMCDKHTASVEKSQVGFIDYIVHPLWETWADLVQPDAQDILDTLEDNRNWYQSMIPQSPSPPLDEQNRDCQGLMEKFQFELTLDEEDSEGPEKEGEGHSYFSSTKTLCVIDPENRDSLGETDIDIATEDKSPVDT

A short description of assay [8]: qHTS Assay for Lipid Storage Modulators (AID 1519; calls by dose curve). The note with it: Drosophila S3 cells, BODIPY lipid droplet/cell ratio, laser cytometry, cells loaded with oleic acid; for activity change, negative = inhibition: at 57.5 µM (top of the series). Put shortly: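 Cells seeded at 5,000 per well were treated with compounds over a concentration series and loaded with oleic acid (400 uM, as added). Lipid droplet fluorescence (488 nm excitation, 500-530 nm channel) was read by laser-scanning cytometry and normalized to 20 uM Triacsin C.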
(In general: Quantitative high-throughput screening tests each substance at several concentrations.)

Assay [9] is described as follows: Primary qHTS for small molecule stabilizers of the endoplasmic reticulum resident proteome: Secreted ER Calcium Modulated Protein (SERCaMP) assay (AID 1508630; active = well fitted inhibition curve with a large enough effect; note: % is set by controls: 0 for no effect and ±100 for the full control effect). The note with it: SH-SY5Y GLuc-SERCaMP (Gaussia luciferase released on ER calcium loss) secretion, thapsigargin, luminescence; series mostly up to 38.4 µM. The method, boiled down: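 The SH-SY5Y reporter protocol was run at 3 concentrations up to 38.3 uM (primary) or 11 concentrations (follow-up): 16 h compound, 100 nM thapsigargin for 4 h, then extracellular luciferase luminescence.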

The mark [10] stands for this setting: measured here: cell count channel max response.
Setting [11] is: measured here: lipid channel max response.

Lysosomal acid glucosylceramidase (Homo sapiens), sequence (P04062 whole entry, looked up): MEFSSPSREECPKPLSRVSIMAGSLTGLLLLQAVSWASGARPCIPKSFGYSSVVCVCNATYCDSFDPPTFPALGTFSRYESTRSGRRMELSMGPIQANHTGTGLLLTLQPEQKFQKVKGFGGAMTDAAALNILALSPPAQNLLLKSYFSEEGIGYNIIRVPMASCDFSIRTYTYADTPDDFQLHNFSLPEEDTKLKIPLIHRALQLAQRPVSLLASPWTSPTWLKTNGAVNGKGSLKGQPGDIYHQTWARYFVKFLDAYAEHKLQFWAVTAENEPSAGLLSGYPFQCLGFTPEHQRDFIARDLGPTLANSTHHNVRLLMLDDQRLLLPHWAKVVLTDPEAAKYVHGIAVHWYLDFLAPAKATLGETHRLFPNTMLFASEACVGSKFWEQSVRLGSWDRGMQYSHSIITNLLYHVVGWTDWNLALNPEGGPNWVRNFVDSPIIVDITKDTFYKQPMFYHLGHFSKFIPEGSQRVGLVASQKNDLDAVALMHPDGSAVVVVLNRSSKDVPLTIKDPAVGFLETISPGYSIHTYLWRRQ

For `COC(=O)N1CCC[C@@]2(CCN(c3ccccc3)C2)C1`, the Potency in assay [1] is > 11.4 µM (inactive); in [5], > 46 µM (inactive). The activity change, negative = inhibition in assay [2] was -10.2% (inactive); in assay [3], -9.75% (inactive); in assay [8] it was -12.5% (inactive). The activity, negative = inhibition in [4] was 7.98% (inactive). The Potency entry in assay [6] and in assay [7] was “inactive” each time. Moreover, the max response in assay [8] (setting [10]) was 14%; in assay [8] (setting [11]), -1.29%. Further, the outcome in assay [9] was inactive.

As for `CC(C)NC(=O)N1CCC2(CC1)CCN(S(=O)(=O)c1ccccc1)CC2`, the figures for the Potency in assay [1] and in [5] were > 11.4 µM (inactive) and > 46 µM (inactive), respectively. Besides, the activity change, negative = inhibition in assay [2] was -11.1% (inactive); in [3], 6.99% (inactive); in assay [8] it was 3.73% (inactive). In addition, the activity, negative = inhibition in assay [4] was -1.93% (inactive). Further, the Potency entry in assay [6] and in [7] was “inactive” in each case. Also, the max response in assay [8] (setting [10]) is -0.645%; in assay [8] (setting [11]), 4.57%. Further, the outcome in assay [9] was inactive.

As for `Cc1noc(C)c1C(=O)N1CCC[C@@]2(CCN(C(=O)Nc3cccc(C#N)c3)C2)C1`, the figures for the Potency in assay [1] and in assay [5] were > 11.4 µM (inactive) and > 46 µM (inactive), respectively. In addition, the activity change, negative = inhibition in assay [2] is -3.34% (inactive); in [3] it was 5.42% (inactive); in assay [8] it was 5.85% (inactive). For the same molecule, the activity, negative = inhibition in assay [4] is -8.01% (inactive). Besides, the Potency result in [6] and in assay [7] was “inactive” each time. The max response in [8] (setting [10]) stood at 14.6%; in assay [8] (setting [11]), 24.7%. Besides, the outcome in assay [9] was inactive.

For `CCNc1ncc2ncc(=O)n(C)c2n1`, the Potency in assay [1] is > 11.4 µM (inactive); in assay [5], > 46 µM (inactive). Further, the activity change, negative = inhibition in assay [2] was 3.09% (inactive); in assay [3] it was -4.43% (inactive); in assay [8] it was 5.71% (inactive). In addition, in assay [4], the activity, negative = inhibition was -6.09% (inactive). For the same molecule, the Potency entry in [6] and in assay [7] was “inactive” throughout. The max response is 10.2% in assay [8] (setting [10]) and 17.6% in [8] (setting [11]). For the same molecule, the result in assay [9] was inactive.

As to `O=C(c1cc(C(F)(F)F)cc(C(F)(F)F)c1)N1CCC2(CC1)CCN(c1ccccc1)CC2`, the Potency in assay [1] was > 11.4 µM (inactive); in assay [5], > 46 µM (inactive). The activity change, negative = inhibition in assay [2] is 24.2% (inactive); in [3] it was -4.75% (inactive); in assay [8], -9.68% (inactive). Further, the activity, negative = inhibition in assay [4] is -7.04% (inactive). Moreover, the Potency entry in assay [6] and in assay [7] was “inactive” in each case. For the same molecule, the figures for the max response in assay [8] (setting [10]) and in assay [8] (setting [11]) were 10.5% and 0.292%, respectively. The outcome in [9] was inactive.

In the case of `COc1ccc(C(=O)N2CCC3(CC2)CN(c2ncccn2)C3)cc1`, the results for the Potency in assay [1] and in assay [5] were > 11.4 µM (inactive) and > 46 µM (inactive), respectively. The activity change, negative = inhibition is -9.3% (inactive) in assay [2], 13.7% (inactive) in [3] and 1.87% (inactive) in [8]. In addition, the activity, negative = inhibition in assay [4] was -24.2% (inactive). The Potency entry in assay [6] and in assay [7] was “inactive” each time. The max response was 12.3% in [8] (setting [10]) and 16.8% in assay [8] (setting [11]). The outcome in assay [9] was inactive.

With `O=C(c1cccc(F)c1)N1CCC[C@@]2(CCN(Cc3ccccc3)C2)C1`, the Potency in assay [1] is > 11.4 µM (inactive); in [5], > 46 µM (inactive). The activity change, negative = inhibition in [2] was -3.14% (inactive); in [3], -11.7% (inactive); in assay [8] it was -0.915% (inactive). For the same molecule, the activity, negative = inhibition in assay [4] was 9.35% (inactive). Further, the Potency entry in assay [6] and in assay [7] was “inactive” in each case. The max response in assay [8] (setting [10]) was determined as 11.6%; in assay [8] (setting [11]) it was 12%. The outcome in assay [9] was inactive.

The values above are taken from PubChem BioAssay (NCATS).
